Assay [1] has as its target T1, Ephrin type-B receptor 2 (Homo sapiens) (UniProt P29323).
T1 sequence (whole entry): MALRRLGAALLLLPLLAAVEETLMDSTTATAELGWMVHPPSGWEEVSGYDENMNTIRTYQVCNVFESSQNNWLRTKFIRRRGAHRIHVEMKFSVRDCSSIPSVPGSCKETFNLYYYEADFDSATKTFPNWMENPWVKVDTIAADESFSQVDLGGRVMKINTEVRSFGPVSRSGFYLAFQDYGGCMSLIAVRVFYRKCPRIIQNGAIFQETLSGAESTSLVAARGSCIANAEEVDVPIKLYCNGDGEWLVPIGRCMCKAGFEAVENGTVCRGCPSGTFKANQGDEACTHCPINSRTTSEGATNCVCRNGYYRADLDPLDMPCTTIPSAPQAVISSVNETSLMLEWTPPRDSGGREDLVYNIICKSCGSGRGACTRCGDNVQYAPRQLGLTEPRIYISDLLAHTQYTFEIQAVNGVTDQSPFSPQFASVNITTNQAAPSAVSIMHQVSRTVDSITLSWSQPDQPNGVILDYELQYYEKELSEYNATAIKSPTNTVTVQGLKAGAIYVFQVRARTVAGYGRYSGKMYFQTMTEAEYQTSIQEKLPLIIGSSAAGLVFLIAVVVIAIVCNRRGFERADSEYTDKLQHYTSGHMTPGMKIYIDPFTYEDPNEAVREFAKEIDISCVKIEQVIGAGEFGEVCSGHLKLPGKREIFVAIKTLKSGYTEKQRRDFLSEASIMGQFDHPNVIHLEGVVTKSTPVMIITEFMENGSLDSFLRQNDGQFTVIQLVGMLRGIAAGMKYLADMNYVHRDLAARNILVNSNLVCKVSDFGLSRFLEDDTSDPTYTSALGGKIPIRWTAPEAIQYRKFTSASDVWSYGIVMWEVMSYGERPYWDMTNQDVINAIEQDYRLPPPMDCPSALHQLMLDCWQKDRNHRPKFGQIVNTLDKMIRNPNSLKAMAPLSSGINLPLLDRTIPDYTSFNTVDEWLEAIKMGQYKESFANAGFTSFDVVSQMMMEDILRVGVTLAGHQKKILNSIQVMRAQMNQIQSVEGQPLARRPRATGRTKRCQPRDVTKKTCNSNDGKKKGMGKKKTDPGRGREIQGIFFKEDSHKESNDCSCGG
To be noted: at 1 µM.

Assay [2] concerns the target T2, Ephrin type-B receptor 3 (Homo sapiens) (UniProt P54753).
T2 sequence (whole entry): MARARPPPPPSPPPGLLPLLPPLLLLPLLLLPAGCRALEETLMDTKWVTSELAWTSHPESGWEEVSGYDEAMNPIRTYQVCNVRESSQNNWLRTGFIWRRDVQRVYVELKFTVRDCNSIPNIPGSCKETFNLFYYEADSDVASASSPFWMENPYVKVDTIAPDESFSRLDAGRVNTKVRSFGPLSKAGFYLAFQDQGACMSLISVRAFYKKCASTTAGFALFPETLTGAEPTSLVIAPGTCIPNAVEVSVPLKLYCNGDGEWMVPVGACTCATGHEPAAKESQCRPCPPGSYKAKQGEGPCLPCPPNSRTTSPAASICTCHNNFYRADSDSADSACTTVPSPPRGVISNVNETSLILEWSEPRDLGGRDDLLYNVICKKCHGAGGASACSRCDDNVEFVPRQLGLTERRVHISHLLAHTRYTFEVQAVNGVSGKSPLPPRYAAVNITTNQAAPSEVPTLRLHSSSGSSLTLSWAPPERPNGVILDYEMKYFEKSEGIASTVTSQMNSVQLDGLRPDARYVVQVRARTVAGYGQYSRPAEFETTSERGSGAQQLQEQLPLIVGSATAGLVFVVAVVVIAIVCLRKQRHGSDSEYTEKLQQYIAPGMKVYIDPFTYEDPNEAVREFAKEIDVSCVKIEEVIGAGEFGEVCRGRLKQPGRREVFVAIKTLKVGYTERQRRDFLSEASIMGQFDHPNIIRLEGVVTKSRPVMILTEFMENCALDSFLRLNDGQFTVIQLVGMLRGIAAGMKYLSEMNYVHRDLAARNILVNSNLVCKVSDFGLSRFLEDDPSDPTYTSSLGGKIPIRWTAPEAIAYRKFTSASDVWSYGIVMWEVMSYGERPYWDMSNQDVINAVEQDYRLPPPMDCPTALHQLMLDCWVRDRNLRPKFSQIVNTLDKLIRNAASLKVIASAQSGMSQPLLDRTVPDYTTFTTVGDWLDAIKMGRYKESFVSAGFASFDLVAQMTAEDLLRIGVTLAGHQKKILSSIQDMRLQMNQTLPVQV
The note with it: at 0.1 µM.

Assay [3] deals with T2, Ephrin type-B receptor 3 (Homo sapiens). To be noted: at 1 µM.
Assay [4] addresses T3, Ephrin type-B receptor 4 (Homo sapiens) (UniProt P54760).
T3 sequence (whole entry): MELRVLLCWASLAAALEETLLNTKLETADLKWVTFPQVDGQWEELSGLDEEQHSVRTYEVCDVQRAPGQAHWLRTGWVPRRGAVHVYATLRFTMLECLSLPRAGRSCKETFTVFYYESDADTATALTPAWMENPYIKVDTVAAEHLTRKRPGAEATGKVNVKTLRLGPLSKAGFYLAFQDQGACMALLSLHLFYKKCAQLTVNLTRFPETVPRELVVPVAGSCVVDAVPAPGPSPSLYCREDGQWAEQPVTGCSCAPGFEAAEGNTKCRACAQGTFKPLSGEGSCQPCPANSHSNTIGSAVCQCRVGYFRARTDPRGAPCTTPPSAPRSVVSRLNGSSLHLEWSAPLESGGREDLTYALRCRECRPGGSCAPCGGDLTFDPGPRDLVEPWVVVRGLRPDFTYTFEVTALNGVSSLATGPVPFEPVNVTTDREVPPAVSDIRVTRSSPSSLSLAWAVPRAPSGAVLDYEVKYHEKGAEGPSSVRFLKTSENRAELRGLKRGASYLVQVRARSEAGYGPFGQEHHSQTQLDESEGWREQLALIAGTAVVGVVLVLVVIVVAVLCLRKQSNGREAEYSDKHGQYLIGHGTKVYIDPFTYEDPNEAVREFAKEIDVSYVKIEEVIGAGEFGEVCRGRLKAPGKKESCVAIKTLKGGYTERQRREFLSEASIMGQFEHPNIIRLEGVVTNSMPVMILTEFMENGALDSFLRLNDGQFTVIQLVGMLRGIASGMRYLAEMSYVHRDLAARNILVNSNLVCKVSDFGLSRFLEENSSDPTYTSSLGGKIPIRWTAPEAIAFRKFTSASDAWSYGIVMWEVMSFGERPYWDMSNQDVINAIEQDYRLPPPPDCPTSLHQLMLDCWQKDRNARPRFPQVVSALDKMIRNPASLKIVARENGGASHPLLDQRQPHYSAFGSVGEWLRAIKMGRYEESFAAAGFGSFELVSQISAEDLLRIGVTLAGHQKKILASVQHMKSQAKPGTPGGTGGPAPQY
To be noted: at 0.1 µM.

The target of assay [5] is T3, Ephrin type-B receptor 4 (Homo sapiens). To be noted: at 1 µM.
For assay [6], the target named is Receptor tyrosine-protein kinase erbB-2 (Homo sapiens) (UniProt P04626). To be noted: at 0.1 µM.
Assay [7] shares this target. The note with it: at 1 µM.
Assay [8] deals with Receptor tyrosine-protein kinase erbB-4 (Homo sapiens) (UniProt Q15303). To be noted: at 0.1 µM.
The target is the same in assay [9]. To be noted: at 1 µM.
The target of assay [10] is Tyrosine-protein kinase Fer (Homo sapiens) (UniProt P16591). The note with it: at 0.1 µM.
Assay [11] has the same target. To be noted: at 1 µM.
Assay [12] addresses Tyrosine-protein kinase Fes/Fps (Homo sapiens) (UniProt P07332). To be noted: at 0.1 µM.
For assay [13] the target is unchanged. The note with it: at 1 µM.
The target of assay [14] is Fibroblast growth factor receptor 1 (Homo sapiens) (UniProt P11362). To be noted: at 0.1 µM.
Assay [15] shares this target. To be noted: at 1 µM.
Assay [16] addresses Fibroblast growth factor receptor 2 (Homo sapiens) (UniProt P21802). To be noted: at 0.1 µM.
The target is the same in assay [17]. The note with it: at 1 µM.
For assay [18], the target named is Fibroblast growth factor receptor 3 (Homo sapiens) (UniProt P22607). To be noted: at 0.1 µM.
For assay [19] the target is unchanged. To be noted: at 1 µM.
For assay [20], the target named is Fibroblast growth factor receptor 4 (Homo sapiens) (UniProt P22455). To be noted: at 0.1 µM.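 Note: values are mean percent inhibition of FGFR4.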
Chain of Fibroblast growth factor receptor 4 (Homo sapiens) (P22455 22-802 limits assumed): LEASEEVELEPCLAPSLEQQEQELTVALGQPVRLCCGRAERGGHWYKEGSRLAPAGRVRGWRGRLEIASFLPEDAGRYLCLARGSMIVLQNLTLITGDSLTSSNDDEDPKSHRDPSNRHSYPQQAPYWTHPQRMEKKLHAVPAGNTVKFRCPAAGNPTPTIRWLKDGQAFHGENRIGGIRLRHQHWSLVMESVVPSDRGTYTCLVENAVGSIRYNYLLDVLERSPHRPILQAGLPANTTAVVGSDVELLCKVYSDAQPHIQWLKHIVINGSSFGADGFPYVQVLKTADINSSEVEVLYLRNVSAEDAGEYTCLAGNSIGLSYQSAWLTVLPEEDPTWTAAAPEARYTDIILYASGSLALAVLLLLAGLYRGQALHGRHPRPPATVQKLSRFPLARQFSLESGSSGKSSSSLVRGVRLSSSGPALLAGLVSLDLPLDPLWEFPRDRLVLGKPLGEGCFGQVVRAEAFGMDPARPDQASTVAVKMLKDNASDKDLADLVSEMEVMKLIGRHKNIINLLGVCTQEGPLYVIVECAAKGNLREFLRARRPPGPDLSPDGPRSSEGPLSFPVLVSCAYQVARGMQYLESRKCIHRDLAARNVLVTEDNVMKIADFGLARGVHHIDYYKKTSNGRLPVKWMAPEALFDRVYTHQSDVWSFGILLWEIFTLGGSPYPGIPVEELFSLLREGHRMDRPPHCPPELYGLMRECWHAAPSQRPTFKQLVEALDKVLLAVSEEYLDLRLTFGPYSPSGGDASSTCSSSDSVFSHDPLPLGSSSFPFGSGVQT

Chain of Receptor tyrosine-protein kinase erbB-4 (Homo sapiens) (Q15303 whole entry): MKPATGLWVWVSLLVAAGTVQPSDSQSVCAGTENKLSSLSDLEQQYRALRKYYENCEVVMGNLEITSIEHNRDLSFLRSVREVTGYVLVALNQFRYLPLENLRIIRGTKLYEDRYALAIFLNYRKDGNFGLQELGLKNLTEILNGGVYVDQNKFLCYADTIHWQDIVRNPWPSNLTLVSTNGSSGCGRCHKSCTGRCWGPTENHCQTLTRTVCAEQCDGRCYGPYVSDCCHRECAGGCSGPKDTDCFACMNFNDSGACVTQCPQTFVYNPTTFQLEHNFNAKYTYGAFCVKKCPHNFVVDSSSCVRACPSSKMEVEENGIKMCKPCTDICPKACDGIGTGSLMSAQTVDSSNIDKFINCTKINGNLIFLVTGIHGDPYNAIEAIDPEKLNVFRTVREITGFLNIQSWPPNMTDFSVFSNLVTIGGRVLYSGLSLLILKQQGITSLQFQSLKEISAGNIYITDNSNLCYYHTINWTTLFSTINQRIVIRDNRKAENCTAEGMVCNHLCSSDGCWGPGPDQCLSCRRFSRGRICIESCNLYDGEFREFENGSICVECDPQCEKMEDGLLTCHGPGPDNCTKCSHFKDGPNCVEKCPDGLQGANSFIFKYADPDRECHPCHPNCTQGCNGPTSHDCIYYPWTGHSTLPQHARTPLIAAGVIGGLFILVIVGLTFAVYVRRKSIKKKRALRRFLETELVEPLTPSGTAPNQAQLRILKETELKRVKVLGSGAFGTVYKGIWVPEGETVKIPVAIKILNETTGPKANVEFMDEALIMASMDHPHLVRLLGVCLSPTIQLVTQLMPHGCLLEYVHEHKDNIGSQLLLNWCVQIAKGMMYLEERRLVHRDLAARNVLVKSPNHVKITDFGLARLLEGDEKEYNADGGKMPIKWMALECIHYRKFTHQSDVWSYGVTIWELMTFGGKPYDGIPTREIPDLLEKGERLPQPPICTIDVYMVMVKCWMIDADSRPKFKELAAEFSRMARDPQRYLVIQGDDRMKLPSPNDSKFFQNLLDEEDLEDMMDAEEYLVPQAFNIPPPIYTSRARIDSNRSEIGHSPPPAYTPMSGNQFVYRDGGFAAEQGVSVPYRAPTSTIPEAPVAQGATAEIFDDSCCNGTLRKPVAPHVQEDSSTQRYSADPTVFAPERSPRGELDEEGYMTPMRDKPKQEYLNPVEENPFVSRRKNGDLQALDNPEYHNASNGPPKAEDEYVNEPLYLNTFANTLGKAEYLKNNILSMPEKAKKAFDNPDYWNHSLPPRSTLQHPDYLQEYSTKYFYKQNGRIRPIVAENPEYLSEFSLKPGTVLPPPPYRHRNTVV
Chain of Tyrosine-protein kinase Fes/Fps (Homo sapiens) (P07332 whole entry): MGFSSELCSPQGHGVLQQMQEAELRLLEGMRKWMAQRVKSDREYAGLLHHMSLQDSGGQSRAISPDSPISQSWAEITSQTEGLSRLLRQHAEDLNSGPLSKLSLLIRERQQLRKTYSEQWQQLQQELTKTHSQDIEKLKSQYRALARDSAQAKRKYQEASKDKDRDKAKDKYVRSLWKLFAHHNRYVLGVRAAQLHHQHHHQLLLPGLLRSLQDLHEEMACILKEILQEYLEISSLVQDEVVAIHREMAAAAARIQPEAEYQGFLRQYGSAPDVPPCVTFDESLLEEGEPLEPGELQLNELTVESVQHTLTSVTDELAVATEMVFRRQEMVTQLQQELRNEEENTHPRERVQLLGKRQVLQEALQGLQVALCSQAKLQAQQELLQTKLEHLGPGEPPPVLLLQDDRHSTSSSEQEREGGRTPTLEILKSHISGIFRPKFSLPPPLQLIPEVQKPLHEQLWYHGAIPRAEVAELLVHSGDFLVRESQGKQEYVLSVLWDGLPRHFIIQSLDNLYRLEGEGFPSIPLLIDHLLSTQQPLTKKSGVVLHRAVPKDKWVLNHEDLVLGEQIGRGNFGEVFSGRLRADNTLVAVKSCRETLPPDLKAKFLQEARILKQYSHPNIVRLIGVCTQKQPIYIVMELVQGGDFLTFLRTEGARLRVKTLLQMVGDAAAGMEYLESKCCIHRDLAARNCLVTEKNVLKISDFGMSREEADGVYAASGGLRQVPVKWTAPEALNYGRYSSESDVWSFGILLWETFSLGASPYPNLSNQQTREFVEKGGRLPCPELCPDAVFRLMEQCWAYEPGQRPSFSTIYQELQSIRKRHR
Chain of Tyrosine-protein kinase Fer (Homo sapiens) (P16591 whole entry, looked up): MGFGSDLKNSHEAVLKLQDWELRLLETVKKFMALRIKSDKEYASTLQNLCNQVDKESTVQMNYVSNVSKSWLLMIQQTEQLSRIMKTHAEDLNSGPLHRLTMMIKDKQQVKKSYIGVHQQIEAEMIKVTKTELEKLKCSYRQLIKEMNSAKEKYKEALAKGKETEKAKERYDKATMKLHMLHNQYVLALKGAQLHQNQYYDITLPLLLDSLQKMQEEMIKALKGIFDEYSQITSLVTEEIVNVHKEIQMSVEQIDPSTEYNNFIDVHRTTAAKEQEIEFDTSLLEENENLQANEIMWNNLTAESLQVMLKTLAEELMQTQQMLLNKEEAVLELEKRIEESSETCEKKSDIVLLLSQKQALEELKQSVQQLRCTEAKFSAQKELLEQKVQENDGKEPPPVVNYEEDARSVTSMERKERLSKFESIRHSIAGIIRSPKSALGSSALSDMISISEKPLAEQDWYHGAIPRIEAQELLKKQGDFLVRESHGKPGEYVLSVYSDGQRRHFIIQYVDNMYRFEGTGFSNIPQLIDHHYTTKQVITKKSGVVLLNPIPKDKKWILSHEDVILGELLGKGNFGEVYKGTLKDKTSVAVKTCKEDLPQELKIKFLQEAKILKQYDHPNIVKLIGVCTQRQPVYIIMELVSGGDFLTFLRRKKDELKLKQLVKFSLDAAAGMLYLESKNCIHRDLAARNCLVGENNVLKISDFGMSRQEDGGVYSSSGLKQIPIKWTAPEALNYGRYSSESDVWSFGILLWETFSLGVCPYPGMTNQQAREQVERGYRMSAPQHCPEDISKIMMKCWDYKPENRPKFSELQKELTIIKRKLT
Chain of Fibroblast growth factor receptor 1 (Homo sapiens) (P11362 22-822 limits assumed): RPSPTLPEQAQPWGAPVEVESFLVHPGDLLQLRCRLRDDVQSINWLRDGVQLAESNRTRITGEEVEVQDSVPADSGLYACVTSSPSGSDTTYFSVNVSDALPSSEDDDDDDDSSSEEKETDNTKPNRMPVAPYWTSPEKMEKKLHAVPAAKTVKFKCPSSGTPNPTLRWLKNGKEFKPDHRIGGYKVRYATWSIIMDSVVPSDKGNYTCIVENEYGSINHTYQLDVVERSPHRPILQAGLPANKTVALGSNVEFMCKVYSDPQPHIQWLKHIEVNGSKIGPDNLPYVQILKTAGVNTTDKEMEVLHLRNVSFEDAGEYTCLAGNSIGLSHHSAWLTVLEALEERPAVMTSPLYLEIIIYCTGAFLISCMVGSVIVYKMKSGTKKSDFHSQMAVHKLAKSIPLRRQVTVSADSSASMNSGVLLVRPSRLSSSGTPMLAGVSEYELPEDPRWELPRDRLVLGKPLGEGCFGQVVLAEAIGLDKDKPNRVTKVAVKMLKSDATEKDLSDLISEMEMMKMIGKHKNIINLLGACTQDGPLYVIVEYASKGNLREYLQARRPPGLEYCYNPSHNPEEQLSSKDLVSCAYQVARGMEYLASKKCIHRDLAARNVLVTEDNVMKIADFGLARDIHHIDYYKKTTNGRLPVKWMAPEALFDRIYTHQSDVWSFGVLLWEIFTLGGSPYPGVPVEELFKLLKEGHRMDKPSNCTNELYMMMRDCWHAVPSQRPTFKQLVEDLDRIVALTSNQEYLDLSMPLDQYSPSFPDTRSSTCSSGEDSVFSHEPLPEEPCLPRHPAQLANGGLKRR

`O=C(Nc1n[nH]c2nc(-c3ccco3)c(Br)cc12)C1CC1`: the inhibition (in general, the drop in the measured response relative to a control, in per cent) is 5.48% in assay [1]; 4.64% in assay [2]; 3.95% in assay [3]; 2.69% in [4]; 3.48% in assay [5]; 1.49% in [6]. Also, the inhibition in [7] was -3.9%; in [8] it was 10.1%; in assay [9] it was 15.8%; in assay [10], 1.93%; in assay [11], 0.63%; in assay [12] it was 2.91%. In addition, the inhibition in assay [13] was 3.27%; in assay [14], 1.76%; in assay [15] it was 5.28%; in assay [16] it was 2.01%; in assay [17], 7.9%; in [18], 6.29%. Further, the inhibition in [19] was 7.26%; in [20], -0.77%.
In the case of `COc1cc2ncn(-c3cc(O[C@@H](C)c4ccccc4Cl)c(C(N)=O)s3)c2cc1OC`, the inhibition in [1] was 14.1%; in assay [2] it was 3.27%; in assay [3], 3.66%; in assay [4] it was 1.67%; in assay [5] it was 4.23%; in [6], 0.23%. Also, the inhibition in assay [7] turned out to be 6.51%; in [8], 6.3%; in [9] it was 14.2%; in [10], 6.4%; in [11], 8.42%; in [12], 3.85%. The inhibition in [13] is 2.83%; in [14], 2.01%; in [15], 17.2%; in [16] it was 7.05%; in assay [17], 21.9%; in assay [18], 6.87%. In addition, the inhibition in assay [19] was 24.3%; in [20], 0.49%.
Turning to `Cc1cc(O)cc(C)c1/C=C/c1cncc(-c2nn[nH]n2)c1`, the inhibition was 61.5% in assay [1]; -0.26% in assay [2]; 5.69% in assay [3]; 3.89% in [4]; 46.2% in assay [5]; 1.86% in assay [6]. Moreover, the inhibition turned out to be 0.56% in assay [7]; 12.1% in assay [8]; 36.7% in assay [9]; 4.18% in assay [10]; 11.9% in [11]; 2.28% in assay [12]. Moreover, the inhibition stood at 3.8% in assay [13]; 2.34% in assay [14]; 3.83% in [15]; 1.54% in [16]; 13.3% in assay [17]; 3.74% in assay [18]. Besides, the inhibition in assay [19] was 2.92%; in [20], -9.13%.
Consider `CCCN1CCC(Oc2cc(Nc3nc(Nc4cccc(F)c4C(N)=O)c4cc[nH]c4n3)c(OC)cc2Cl)CC1`, for which the inhibition in [1] is 13.7%; in assay [2] it was 1.47%; in assay [3], -1.18%; in assay [4], -0.64%; in [5], 0.69%; in [6], 0.9%. Further, the inhibition is 1.3% in [7]; 0.71% in assay [8]; 0.3% in assay [9]; 3.76% in assay [10]; 16% in assay [11]; 0.64% in assay [12]. For the same molecule, the inhibition in [13] was 8.02%; in assay [14], 0.06%; in assay [15], 3.54%; in assay [16], -2.81%; in [17], 3.3%; in assay [18], 0.52%. Further, the inhibition in assay [19] turned out to be 0.96%; in assay [20], 0.71%.
Regarding `CCN1CCC(CC(=O)Nc2n[nH]c3nc(-c4cccs4)c(Br)cc23)CC1`, the inhibition is 1.96% in assay [1]; -2.11% in [2]; -3.61% in assay [3]; -1.44% in [4]; -2.19% in assay [5]; -4.26% in [6]. Besides, the inhibition in assay [7] was -1.56%; in assay [8], -5.1%; in [9], -7.08%; in [10] it was 0.22%; in assay [11] it was 2.34%; in assay [12], -3.39%. Besides, the inhibition in [13] is -4.54%; in [14] it was -3.02%; in assay [15], -1.95%; in assay [16], -4.3%; in [17], -0.25%; in [18] it was -1.64%. Also, the figures for the inhibition in assay [19] and in [20] were -1.77% and 0.71%, respectively.
Turning to `CC(=O)Nc1cccc(C#Cc2cncnc2Nc2ccc(OCc3cccc(F)c3)c(Cl)c2)n1`, the inhibition in assay [1] was 4.49%; in [2], -4.13%; in [3], -1.83%; in assay [4] it was -0.8%; in [5], 0.82%; in assay [6], 1.84%. Further, the inhibition in assay [7] was 0.35%; in [8], 18.5%; in [9], 62.8%; in assay [10], -0.09%; in assay [11], 4.77%; in assay [12] it was -0.62%. In addition, the inhibition in assay [13] is -1.06%; in assay [14], -3.81%; in [15], -5.8%; in [16], -4.24%; in assay [17], 0.03%; in [18], -1.4%. Also, the inhibition in assay [19] was -2.39%; in assay [20], 0.06%.
